# Data: PubChem BioAssay AID2314 (National Center for Advancing Translational Sciences (NCATS), 2010)
# Screen size: about 300,000 compounds; about 37,000 (12%) were called active. No stated cut-off is given here; in the data, active means max response mostly above about 13% (no sharp cut-off); inactive means mostly below about 14%. Only a selection was taken, and actives are over-represented in it overall.
# Test: Cycloheximide Counterscreen for Small Molecule Inhibitors of Shiga Toxin; further: read at 38.3 µM for the half of the compounds with a filed dose; 0% is about no effect
# Details: cell reporter, cycloheximide protein synthesis inhibition counterscreen; active compounds read high
row,Compound,max response
1,O=C(NCc1cccc(CNC(=O)Nc2cccc(O)c2)c1)Nc1cccc(O)c1,-1.08% (inactive)
2,Cc1cc2oc(C(=O)Nc3c(C)n(C)n(-c4ccccc4)c3=O)c(C)c2cc1Cl,-5.74% (inactive)
3,Cc1nonc1C1CCCN1C(=O)c1cc(COc2cccc(C(F)(F)F)c2)on1 (stereo unspecified),27.6% (active)
4,COc1cc(OC)c2c(C)cc(=O)oc2c1C(CCN1CCCCC1)c1ccc(N(C)C)cc1 (stereo unspecified),-1.45% (inactive)
5,O=C(O)C1CCN(C(=O)OCc2ccccc2)CC1,40.2% (active)
6,Cn1c(/C(C#N)=C2/CCCCCN2)nc2ccccc21,9.03% (inactive)
7,Cc1cccc(N(C(=O)Cn2nnc(-c3ccc(C)o3)n2)C(C(=O)NC2CCCC2)c2ccncc2)c1 (stereo unspecified),1.36% (inactive)
8,COc1ccccc1NC(=S)N1CCN(c2ccc(F)cc2)CC1,-1.91% (inactive)
9,CCOc1ccc2nc(/N=C/c3nc(-c4ccccc4)oc3O)sc2c1,-1.31% (inactive)
10,CCOc1cc(-c2noc(CCC(=O)N3CCOCC3)n2)ccc1OC,-0.629% (inactive)
11,COc1cc(OC)cc(C(=O)NCC(=O)OCc2csc(-c3ccccc3)n2)c1,20.1% (active)
12,CSc1nnc(C2CCCN(CC(=O)Nc3ccccc3N3CCOCC3)C2)n1C(C)C (stereo unspecified),-6.84% (inactive)
13,O=C(Nc1cccc(Cl)c1)c1cncn1-c1ccc(F)cc1,6.32% (inactive)
14,CCCCCC(=O)NC(=S)NNC(=O)c1ccc([N+](=O)[O-])cc1,0.94% (inactive)
15,Oc1ccccc1C1=NN(c2ccccc2)C(c2ccccc2)C1 (stereo unspecified),49.1% (active)
16,CCSCc1nc(N)nc(NCCc2ccccc2)n1,12.6% (inactive)
17,Cc1nn(Cc2ccccc2)c(C)c1NS(=O)(=O)c1ccccc1,5.29% (inactive)
18,Cc1noc(C)c1COC(=O)c1cc2ccccc2cc1O,-1.04% (inactive)
19,CCOC(=O)C1(CCOc2ccccc2)CCN(C(=O)c2cncs2)CC1,1.41% (inactive)
20,COC(=O)c1cn(CC(=O)NCc2cccs2)c2ccccc12,68.2% (active)
21,Cc1nn(CCCC(=O)NCc2ccccc2Cl)c(=O)c2nccn12,-3.04% (inactive)
22,CCSc1nc(O)c(C(c2cccc(OC)c2)c2c(O)nc(SCC)[nH]c2=O)c(=O)[nH]1,4% (inactive)
23,COc1ccc(OC)c(C(=O)c2ccc(C(=O)N3CCN(Cc4csc(C)n4)CC3)cc2)c1,-2.77% (inactive)
24,CC(=O)N1c2ccc(S(=O)(=O)N3CCCC(C(=O)Nc4cccc(F)c4)C3)cc2CC1C (stereo unspecified),-3.59% (inactive)

row,Compound,max response
1,Cc1noc(C)c1CCC(=O)O,-2.43% (inactive)
2,O=C(Nc1cc(C(=O)Nc2ccc(S(=O)(=O)O)cc2)cc(C(=O)Nc2ccc(S(=O)(=O)O)cc2)c1)Nc1cc(C(=O)Nc2ccc(S(=O)(=O)O)cc2)cc(C(=O)Nc2ccc(S(=O)(=O)O)cc2)c1,-6.6% (inactive)
3,CCN(CC(=O)NCC(=O)Nc1cccc(C)c1C)Cc1ccccc1,-0.652% (inactive)
4,COC(=O)c1c(C)oc2ccc(N(C(=O)Oc3ccccc3)S(=O)(=O)c3ccccc3)cc12,-13.2% (inactive)
5,CCOC(=O)c1ccccc1CN1C(=O)c2ccccc2S1(=O)=O,0.941% (inactive)
6,C=CCn1c(SCc2ccccc2)nc2c1c(=O)[nH]c(=O)n2C,-1.99% (inactive)
7,COc1ccccc1NC(=O)C(C)OC(=O)CC1CCCC1 (stereo unspecified),0.793% (inactive)
8,COc1ccc(-c2cc(C(=O)N3CCN(Cc4ccc5c(c4)OCO5)CC3)on2)cc1OC,-9.89% (inactive)
9,CCn1c(SCC(=O)NC2CCCC2)nnc1-c1ccoc1C,-1.45% (inactive)
10,CCOC(=O)c1c(C)[nH]c(C2=NNC(=NC(C)COC)SC2)c1C (stereo unspecified),42.6% (active)
11,Cc1nn(-c2ccccn2)c2c1C(c1ccncc1)C1=C(CC(C)(C)CC1=O)N2 (stereo unspecified),-5.72% (inactive)
12,CC(C)CCC(C)NC(=O)c1ccc2nccnc2c1 (stereo unspecified),53.8% (active)
13,Cc1cc(C)c([N+](=O)[O-])cc1-c1ccc(/C=N/NC(=O)c2nonc2N)o1,8.92% (inactive)
14,COC(=O)C(CC(C)C)NS(=O)(=O)c1cc(Br)ccc1Br (stereo unspecified),-8.13% (inactive)
15,Cc1nnc(-c2ccc(Oc3ccc(C)c(C)c3)c([N+](=O)[O-])c2)o1,4.56% (inactive)
16,CCCCCC(=O)Nc1ccc(C(=O)N/N=C/c2ccc([N+](=O)[O-])cc2)cc1,-2.53% (inactive)
17,O=C(COC(=O)c1n[nH]c2ccccc12)NCc1ccccc1,7.3% (inactive)
18,CCN(C(=O)COc1ccc(C(=O)c2ccccc2)cc1)c1ccccc1,8.19% (inactive)
19,O=C(NCCNc1ccccc1[N+](=O)[O-])c1ccccc1F,46.4% (active)
20,CCCCc1nn(-c2ccccc2C(F)(F)F)c(=O)n1Cc1ccc(-c2ccccc2S(=O)(=O)NC(=O)c2sccc2C)cc1,-3.92% (inactive)
21,Clc1ccc(-n2nnnc2-c2cnc(-c3ccccn3)nc2-c2cccs2)cc1,-3.52% (inactive)
22,CCc1cccc(NC(=O)CCC(=O)O)c1,-2.1% (inactive)
23,CS(=O)(=O)N1CCc2cc(C(=O)Nc3ccccc3)ccc21,-1.85% (inactive)
24,O=C(Cc1ccc([N+](=O)[O-])cc1)Nc1ccc(C(=O)N2CCOCC2)cc1,-1.78% (inactive)

row,Compound,max response
1,CCOC(=O)N1CCN(S(=O)(=O)c2ccc(-n3cnnn3)cc2)CC1,-0.729% (inactive)
2,Cc1ccccc1N1CCN(C2CCCN(C(=O)c3cn4c(C)cccc4n3)C2)CC1 (stereo unspecified),-1.34% (inactive)
3,CCOc1ccc(CCNC(=O)CCc2nnc3ccc(N4CCCC4)nn23)cc1OCC,1.2% (inactive)
4,Cc1[nH]c2ccccc2c1C(=O)CN1CC(C)CC(C)C1 (stereo unspecified),-1.83% (inactive)
5,Cc1sc2nc(SCC(N)=O)n(C)c(=O)c2c1C,-2.39% (inactive)
6,COc1ccc(-n2ncc3c(SCC(=O)NNC(C)=O)ncnc32)cc1,26.3% (active)
7,Cc1ccc(CNC(=O)Cc2cn(C)c3ccccc23)cc1,11.6% (inactive)
8,Cc1cccc(NC(=S)N2CCCC(c3nc4ccccc4[nH]3)C2)c1 (stereo unspecified),2.24% (inactive)
9,Cc1ccc(-c2nnc(-c3ccc(NC(=O)c4cccs4)cc3)o2)cc1,-3.98% (inactive)
10,CCOc1ccccc1-c1cc(C(=O)N/N=C(\C)c2cccnc2)c2ccccc2n1,-1.08% (inactive)
11,O=C(Cn1nnc(-c2ccccc2)n1)NCc1ccccc1,-2.67% (inactive)
12,C/C(=N\NC(=O)C(N)=O)c1ccc2c(c1)OCCO2,15.2% (inactive)
13,Cc1ccc(S(=O)(=O)NCC(=O)N2CCN(c3ccccn3)CC2)cc1,-5.16% (inactive)
14,O=C(CSc1ccc(/C=N/NC(=O)c2cccc(F)c2)o1)Nc1ccccc1,47.1% (active)
15,CC(=O)c1cc(C#N)c(N2CCCCC2)nc1C,2.13% (inactive)
16,Cc1ccsc1-c1cc(C(=O)O)c2c(ccc3ccccc32)n1,16.2% (inactive)
17,O=c1ccc2cc(S(=O)(=O)Nc3ccccc3F)ccc2o1,-3.48% (inactive)
18,CCOc1cc(CN2CCCC(CO)(Cc3ccc(F)cc3F)C2)ccc1OC (stereo unspecified),-0.883% (inactive)
19,Cc1cccc(N2CCN(C(=O)CCS(=O)(=O)c3ccc4c(c3)NC(=O)C(C)S4)CC2)c1C (stereo unspecified),-1.44% (inactive)
20,COc1ccc(NC(=O)c2sc(N3CCOCC3)nc2-c2ccccc2)c(OC)c1,-2.89% (inactive)
21,Cc1cc(C(=O)NCCc2ccc(Cl)cc2)n(-c2ccccc2)n1,-0.868% (inactive)
22,CCOc1ccccc1Nc1ccc2nonc2c1[N+](=O)[O-],-3.05% (inactive)
23,Cc1ccccc1N1CCN(Cc2nc(Cc3ccccc3F)no2)CC1,-1.36% (inactive)
24,Cc1cc(C)nc(N/N=C/c2c(CO)cnc(C)c2O)n1,-2.74% (inactive)

row,Compound,max response
1,O=C(N/N=C/c1ccccc1O)C1CCCC1,28% (active)
2,Cc1ccc2c(=O)cc(C(=O)NCCc3ccc(S(N)(=O)=O)cc3)oc2c1C,-2.03% (inactive)
3,CCCCN(CC)C(=O)C1CCCN(S(=O)(=O)c2cccc3nsnc23)C1 (stereo unspecified),-3.7% (inactive)
4,O=C(NCc1ccco1)/C(=C\c1cccc([N+](=O)[O-])c1)NC(=O)c1ccco1,-3.43% (inactive)
5,Cc1c(C)n(Cc2ccc(Cl)cc2)c2ccc(C(=O)NCCCN3CCOCC3)cc12,-6.61% (inactive)
6,O=C(Nc1ccon1)c1cccc(Cl)c1,8.4% (inactive)
7,O=C(Nc1ccccc1C(=O)Nc1ccncc1)c1ccc([N+](=O)[O-])cc1,-2.91% (inactive)
8,Cc1c(C(=O)NCc2ccccc2)cnn1-c1ccccc1,22.7% (inactive)
9,COc1ccc(S(=O)(=O)Nc2ccc(O)c(Sc3nc4ccccc4s3)c2)cc1,1.12% (inactive)
10,O=S(=O)(c1ccc(Br)c2ccccc12)N1CCOCC1,-2.9% (inactive)
11,C=CCn1cc(Cl)cc(C(=O)Nc2ccccc2)c1=O,14.1% (active)
12,CNC(=S)N1N=C(c2ccccc2)CC1c1ccc(Br)cc1 (stereo unspecified),12.1% (inactive)
13,CCN1C(=O)C(CC(=O)Nc2cc(C)ccc2C)SC1=Nc1ccc(S(N)(=O)=O)cc1 (stereo unspecified),-7.73% (inactive)
14,CCN1CCN(C(=O)CSc2ccc(C)cc2)CC1,15.7% (active)
15,CC1CCN(Cc2nc(-c3ccc(Cl)cc3)no2)CC1,14.8% (active)
16,COC(=O)c1cc(C)sc1NC(=O)CC1Nc2ccccc2NC1=O (stereo unspecified),22.8% (active)
17,COC(=O)c1sccc1NS(=O)(=O)c1ccc(F)cc1F,-6.38% (inactive)
18,O=C(/C=C/c1ccco1)NC(=S)N1CCCCC1,25.7% (active)
19,O=C(NCCc1ccccc1)c1ccc2c(c1)N(Cc1ccccc1)CCS2,38.6% (active)
20,COC(=O)c1sc(-c2ccc(C(C)(C)C)cc2)cc1NC(=O)/C=C/C(=O)O,45.7% (active)
21,O=C(CCC(=O)OCc1ccc(Cl)cc1)Nc1ccccc1,-2.49% (inactive)
22,COc1ccc(NC(=O)c2cc([N+](=O)[O-])ccc2NC(=O)CNC2CCCCC2C)c(OC)c1 (stereo unspecified),-4.84% (inactive)
23,O=c1cc(CN2CCN(S(=O)(=O)/C=C/c3ccccc3)CC2)c2ccc(O)cc2o1,-1.39% (inactive)
24,Cc1nn(C)cc1/C=N/NC(=O)c1sc2ccccc2c1Cl,4.94% (inactive)
